# Source: PubChem
# Sampled rows, rich in hits. Any-hit rate of the full collection: about 32%.
# PostGolgi ctrl: inhibits growth of the yeast control strain; efflux-deficient yeast background strain, growth absorbance A615, 16 h; inhibition, % at 10 µM; hit rate 5% among 98,000
# CYP2C9 activ: CYP2C9 (human) activation; P11712; recombinant CYP2C9, luciferin-H conversion, luminescence; stronger effect = higher value; factor 1 = untreated enzyme, 0 = blocked; activation factor at 5 µM; hit rate 1.4% among 96,000; AID 1024;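 active = activation factor of 2 or more for CYP2C9 at a 5 µM dose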;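 also: 0 = sulfaphenazole-blocked wells and 1 = vehicle-only wells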
# CYP2C9 inhib: human CYP2C9 inhibition. hit rate 20% among 96,000. P11712. CYP2C9 Supersomes, luciferin-H conversion, luminescence. inhibition, % at 5 µM;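 active = blocking of liver enzyme CYP2C9 beyond about 50% at 5 µM, limit read from the data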
# CYP2C19 inh: human CYP2C19 inhibition; P33261; CYP2C19 Supersomes, luciferin-H EGE luminescence, 30 min; inhibition, % at 5 µM; hit rate 21% among 96,000;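 active = CYP2C19 inhibition above a set limit at 5 µM in the primary screen, cut at about 50% in these data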;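 also: plate controls were negative control wells for no effect and 2.5 mM tranylcypromine positive control for full effect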
# Target sequence (P33261 whole entry, looked up): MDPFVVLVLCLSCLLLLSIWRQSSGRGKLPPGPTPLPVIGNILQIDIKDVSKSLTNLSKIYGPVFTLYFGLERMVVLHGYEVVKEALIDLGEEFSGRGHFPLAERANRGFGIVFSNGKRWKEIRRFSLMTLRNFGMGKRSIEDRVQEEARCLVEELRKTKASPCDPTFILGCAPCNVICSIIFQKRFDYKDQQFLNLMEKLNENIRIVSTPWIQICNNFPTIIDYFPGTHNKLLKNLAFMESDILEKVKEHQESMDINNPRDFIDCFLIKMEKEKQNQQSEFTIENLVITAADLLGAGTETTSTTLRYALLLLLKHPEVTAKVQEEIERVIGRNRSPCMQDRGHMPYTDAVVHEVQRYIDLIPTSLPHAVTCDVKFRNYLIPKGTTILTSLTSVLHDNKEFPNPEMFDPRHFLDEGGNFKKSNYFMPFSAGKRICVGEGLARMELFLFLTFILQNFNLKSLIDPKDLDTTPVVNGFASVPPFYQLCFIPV
# PostGolgi yeast: growth inhibition of a yeast mutant, post-Golgi transport screen; post-Golgi transport phenotypic cell assay; inhibition, % at 10 µM; hit rate 0.9% among 98,000;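 also: yeast cells grown in 1536-well plates; yeast grown about 18 h at 30C before absorbance read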
# CYP2C19 activ: cytochrome P450 2C19 (human) activation; P33261; recombinant CYP2C19, luciferin-H EGE luminescence; stronger effect = higher value; 0 = fully inhibited enzyme, 1 = untreated enzyme; activation factor at 5 µM; 96,000 tested, under 10 active;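 active = activation factor of at least 2 at 5 µM in the primary screen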;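 also: 0 = wells with 2.5 mM tranylcypromine and 1 = vehicle-only wells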
# * hit, by the source's call; . = no result given. Rule as the data show it, unless noted: active = inhibition above about 30%; inactive = the rest.
SMILES,PostGolgi ctrl,CYP2C9 activ,CYP2C9 inhib,CYP2C19 inh,PostGolgi yeast,CYP2C19 activ
CCOc1ccc2[nH]c(=O)c(CN(Cc3ccco3)Cc3nnnn3Cc3ccccc3)cc2c1,6,0.5,50*,31,-1,0.7
CCOC(=O)c1cc(C#N)c(NCc2ccccc2)nc1C,10,0.7,25,6,15,0.9
CCOc1cccc(CNn2cnnc2)c1OCc1ccccc1Cl,3,0.8,20,76*,-1,0.2
Cn1cc(Cl)c(C(=O)NC2CCCCCC2)n1,-2,1.3,-34,67*,-2,0.3
CNc1cc(CS(=O)c2ccccc2)nc(-c2ccccc2)n1 (centres undefined),17,1,3,93*,-3,0.1
CC(=O)Cc1nsc(Nc2ccc3c(c2)OCCO3)n1,14,0.3,72*,45,-3,0.6
Cc1noc(C)c1S(=O)(=O)N1CCN(c2ccccc2)CC1,-1,0.3,69*,80*,-8,0.2
CC(C)COP(=O)(c1ccc(N(C)C)cc1)C(O)c1ccccc1F (centres undefined),1,0.9,10,50,5,0.5
CC(C)Nc1nc(NC(C)C)nc(C(N)=O)n1,-5,0.8,24,5,-6,0.9
CN(C)c1ccc(C(=O)OCC(=O)NCC2CCCO2)cc1 (centres undefined),-5,1.5,-48,83*,2,0.2
COc1ccc(S(=O)(=O)N2CCc3ccccc3C2)cc1OC,11,2.4*,-142,91*,1,0.1
CCOc1cc(NS(=O)(=O)CC)c(OCC)cc1NC(=O)c1ccco1,10,0.9,10,-3,12,1
O=S(=O)(c1ccccc1S(=O)(=O)N1CCCCC1)N1CCCCC1,17,0.9,6,11,4,0.9
CC(C)OCCCNC(=O)C(C)Oc1ccccc1 (centres undefined),12,0.9,9,31,1,0.7
COc1ccc(S(=O)(=O)Cc2ccc(C(=O)N3CCN(Cc4ccccc4)CC3)o2)cc1,2,0.1,87*,32,1,0.7
CCC1CCCCN1c1ccc([N+](=O)[O-])cc1/C=N/NC(=O)Cn1c2ccccc2c(=O)c2ccccc21 (centres undefined),23,0.5,49,-7,5,1.1
CCOC(=O)C1C(=O)OC(C)(C)C1C(C)C(=O)c1ccccc1 (centres undefined),2,0.7,28,73*,16,0.3
CCc1cc(C(=O)COc2ccccc2F)c(O)cc1O,16,0.4,60*,96*,0,0
CC(=O)c1c(C)n(C)c2ccc(O)cc12,-6,1,3,7,-2,0.9
COc1ccc(NS(=O)(=O)c2ccc(OC)c(N(C)S(=O)(=O)c3ccc(Cl)cc3)c2)cc1,9,0.4,61*,33,2,0.7
CCCCNC(=O)Nc1ccccn1,33*,0.7,30,16,4,0.8
COc1cccc2cc(C(=O)C3=C(O)C(=O)N(CCN4CCOCC4)C3c3cccs3)oc12 (centres undefined),6,1.2,-22,-10,1,1.1
Cc1ccc(S(=O)(=O)NNc2nc3ccccc3nc2C(F)(F)F)cc1,8,0.5,50*,67*,-1,0.3
Fc1ccc(-c2nc3ccncc3[nH]2)cc1,0,0.4,62*,47,-3,0.5
Cc1ccc(N2C(=O)c3ccc(N)cc3C2=O)cc1,1,0.7,30,14,23,0.9
SMILES,PostGolgi ctrl,CYP2C9 activ,CYP2C9 inhib,CYP2C19 inh,PostGolgi yeast,CYP2C19 activ
COC(=O)c1cccc(NC(=O)Cc2coc3cc(OC)ccc23)c1,1,.,.,.,-4,.
CCOc1cc(S(=O)(=O)Nc2ccccn2)ccc1F,-5,1.3,-26,21,5,0.8
CCOC(=O)C1(C(F)(F)F)N=C(C(F)(F)F)Nc2ccccc21 (centres undefined),-1,0.3,66*,54*,13,0.5
O=C(N/N=C/c1cccc(OC2CSC2)c1)c1ccccc1O,12,1.1,-7,-5,13,1
Cn1ncc2c(=O)n(CC(=O)NC34CC5CC(CC(C5)C3)C4)cnc21,-3,1.2,-21,-6,-3,1.1
CCCNC(=O)c1c(N)n(-c2cccc(OC)c2)c2nc3ccccc3nc12,50*,0.8,18,15,33*,0.8
Cc1cc(NC(=O)CCC(=O)N(c2ccccc2)C(C(=O)NC2CCCC2)c2cccs2)no1 (centres undefined),15,0.3,70*,77*,-7,0.2
Cc1c(C(=O)OCC(=O)N2CC(C)OC(C)C2)oc2ccc(Br)cc12 (centres undefined),12,0.9,12,9,3,0.9
Cc1ccc(CON=C2CCN(c3ncc(C(F)(F)F)cc3Cl)CC2)cc1,2,0.8,21,23,-5,0.8
CCOC(=O)c1c(-c2ccccc2)oc2ccc(OC)cc12,31*,0.3,65*,52*,24,0.5
CCN(CCO)c1ncnc2c1sc1nc(CC(C)C)c3c(c12)CC(C)(C)OC3,10,0.3,69*,20,2,0.8
CCc1cc2c(N[C@@H](C)C(=O)O)ncnc2s1,-2,1,0,7,0,0.9
O=C(Nc1ccccc1C(=O)NCC1CCCO1)c1ccccc1 (centres undefined),-10,0.8,20,8,-4,0.9
COc1ccc(/C=C2/C(=O)N=C(N)N2C)cc1OC,6,1,2,4,0,1
Cn1c(SCC(=O)NCc2ccc(F)cc2)nc2ccccc21,4,3.1*,-214,30,6,0.7
CCOC(=O)CC1=C(C(=O)OCC)C(c2ccc(OC)c(OC)c2)C(C#N)=C(N)O1 (centres undefined),0,0.1,87*,74*,0,0.3
COc1ccc(CNc2nc(-c3cccnc3)nn2C(=O)c2ccco2)cc1,-3,0.5,53*,41,-12,0.6
O=C1c2ccccc2NC(c2c(Cl)cccc2Cl)N1Cc1ccccc1 (centres undefined),42*,1,2,-3,65*,1
CCOC(=O)c1sc(=S)n(-c2ccccc2Cl)c1SC,22,0.8,17,20,1,0.8
Cc1ccc2[nH]c(=O)c(CN(Cc3ccccc3Cl)C(=O)N3CCOCC3)cc2c1,7,0.3,72*,82*,-6,0.2
CCOCC(=O)Nc1c(C(=O)OCC)oc2ccccc12,14,0.9,8,-6,16,1.1
COc1ccc(-n2cnc3c(cnn3CCC#N)c2=N)cc1,-1,0.9,8,77*,-8,0.2
